The source of these data is PubChem BioAssay (NCI).

This is part of a sample that, as a whole, favours compounds with a hit. Of some 83,000 tested, about 20% had one in any assay.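 96-well plates, one dose, 48 hours. Percent growth reported; active if below 10.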 Calls of active or inactive are those of the source.

This assay relates to HL-60(TB) leukemia. As to the kind of experiment: NCI-60 one-dose screen, 48 h (100 = growth as untreated, 0 = no growth, -100 = all killed). The note with it: 10 µM unless noted.
For `C=C(C)[C@@H]1CC[C@]2(C)[C@H](CC[C@@H]3[C@@H]([C@@](C)(O)CCC=C(C)C)CC[C@]32C)[C@@]1(C)CCC(=O)N1CCN(C)CC1`, the growth was -32.3% [100 µM] (active).

Turning to `Cc1nc(Nc2ccc(N)cc2)c2ccccc2n1`, the growth was 62% (inactive).

For `COc1cc(C(=O)n2nc(N)c3c(C)cc(C)nc32)cc(OC)c1OC`, the growth is 21.6% (inactive).

In the case of `COC(=O)CNC(=O)c1ccc(NC(=O)c2[nH]c(C)c(Cl)c2Cl)c(O[C@H]2CCNC2)c1`, the growth was 95.7% (inactive).

With `C=C(C)[C@@H]1CC[C@]2(COCCC#N)CC[C@]3(C)[C@H](CC[C@@H]4[C@@](C)(CCCNCCC#N)[C@H](C(=C)C)CC[C@]43C)[C@@H]12`, the growth is -16.2% [100 µM] (active).

Take `N#CC1=C(N2CCOCC2)NC2c3ccccc3Sc3ccccc3N2C1=N` (stereo not given): the growth is 89.8% (inactive).

For `COC(=O)/C(=C\c1c(C)[nH]c2ccccc12)S(=O)(=O)c1ccccc1`, the growth is -27.3% (active).

For the compound `COc1ccc2nc3cc(Cl)ccc3c(N3CCN(c4nccc(Nc5ccccc5)n4)CC3)c2c1`, the growth is 73.8% (inactive).

For `CC(O)(c1ccccc1)C(c1ccccc1)C1CCCCN1` (stereo not given), the growth is 78.9% (inactive).

On to `COC(=O)C1C(O)C(C)C(O)C(C)C=C(C)C2=C3C(=C(C)C(=O)c4c(O)c(c(C)c(OC(C)=O)c43)NC(=O)C(C)=C/C=C\C(C)C(O)C(C)C1O)OCO2` (stereo not given), for which the growth was 141% (inactive).

As to `CN(C)N=Nc1nn(C(=O)Nc2ccc(Cc3ccccc3)cc2)c2ccccc12`, the growth is 21.4% (inactive).

`COc1ccc(/C=C2\NC(=S)NC2=O)cc1`: the growth is 91.6% (inactive).

Turning to `COc1ccc(-n2c(SCc3cc(OC)c(OC)c(OC)c3)nc3ccc(C)cc3c2=O)c(OC)c1`, the growth was -44.3% (active).

Regarding `CCCCNC(=O)Oc1ccc(/C(=C(/C)Cc2ccc(OC)cc2)c2ccc(OCCN3CCCCCC3)cc2)cc1`, the growth is 33.9% (inactive).

Take `COc1ccc(Cn2nc(-c3ccccc3)c3c2CCc2cnoc2-3)cc1`: the growth is 69.4% (inactive).

As to `CCN(CC)c1ccc2cc(NC(=O)OCCNC(=O)CCNC(=O)[C@H](CC(C)C)NC(=O)C(C)(C)NC(=O)C(C)(C)NC(=O)[C@H](CC(C)C)NC(=O)CCNC(=O)C(C)(C)NC(=O)[C@H](CC(C)C)NC(=O)CCNC(=O)[C@@](C)(CC)NC(=O)[C@H](C)NC(=O)CCNC(=O)C(C)(C)NC(=O)[C@H](C)NC(=O)[C@@H]3CCCN3C(=O)[C@@](C)(CC)NC(=O)[C@H](Cc3ccccc3)NC(=O)C3CCCN3C(=O)C(C)(C)NC(=O)C3CCCN3C(=O)C(C)(C)NC(C)=O)c(=O)oc2c1` (stereo not given in full), the growth was -67.7% (active).

For the compound `O=C(CNC(=O)c1cccc2ccccc12)Nc1ccccc1Oc1ccc(O)cc1`, the growth was -13.9% [5 µM] (active).

Regarding `Cc1nc2nc(N)nc(N)c2nc1C`, the growth is 94.2% (inactive).

On to `Nc1cc(C(=O)O)cc(-n2c(O)c(C=C3N=c4ccccc4=N3)sc2=S)c1`, for which the growth was 101% (inactive).

In the case of `CCN(CCO)CCCOc1ccc2c(Nc3cc(CC(=O)Nc4cccc(F)c4)[nH]n3)ncnc2c1`, the growth is -2.32% (active).

With `COc1cc(/C=C/C(=O)c2cccc(-n3cc(-c4ccccc4)[nH]c3=O)c2)cc(OC)c1OC`, the growth is -5.55% (active).

In the case of `COc1cc(C2=C(c3cn(C)c4ccccc34)COC2=O)cc(OC)c1OC`, the growth was -1.28% (active).

For the compound `C=C1SC(=Nc2c(C)cccc2C)N(c2nc(Cl)nc(Cl)n2)C12CCCCC2`, the growth was 100% (inactive).

For `Cn1c2c(c3ccc(Cl)c(Cl)c31)C(C#N)C(C)(C)NC2=O` (stereo not given), the growth is 69.3% (inactive).

On to `Cc1ccc(Cn2c(-c3nonc3N)nc3ccccc32)cc1`, for which the growth is 71.8% (inactive).

As to `COc1ccc(/C=N\Nc2nc(SCCC(C)C)nc(-c3ccc(OC)cc3)c2C#N)cc1`, the growth was 34% (inactive).

Regarding `C=C1CCC2C3(C)COC(c4ccc(SC)cc4)OC3CCC2(C)C1C/C=C1/C(=O)OCC1O` (stereo not given), the growth is -12.1% (active).

Consider `COc1ccc(-n2nc(C(=O)NCC(=O)O)nc2-c2ccccc2)cc1`, for which the growth was 96.3% (inactive).

Consider `CC1Cc2c(Cl)ncnc2N(C)c2ccccc21` (stereo not given), for which the growth is 11.8% (inactive).

With `CC(O)C(O)C(O)C(O)C(O)C(=O)NNc1ccccc1` (stereo not given), the growth is 116% (inactive).

On to `COc1ccc(OCC(=O)Nc2ccc(-c3nc4ccccc4s3)cc2C)cc1`, for which the growth is 48.2% (inactive).

Regarding `Cc1cc(C)c([I+]c2c(C)cc(C)cc2C)c(C)c1`, the growth is -64.3% (active).

Consider `O=C(c1nc2ccccc2[nH]1)C1[C@@H](c2cccc(O)c2)C2CC3CCCCC3N2[C@@]12C(=O)Nc1cc(Cl)ccc12` (stereo not given in full), for which the growth is 6.59% (active).

Take `COC(=O)c1nc(-c2ccccc2)oc1S(=O)(=O)NCC(c1ccc(Cl)cc1)N1CCOCC1` (stereo not given): the growth was 4.12% (active).

With `Cn1cc(-c2noc(C(=O)c3cn(C)c4ncc(Br)cc34)n2)c2ccccc21`, the growth is 103% (inactive).

Take `CCOC(=O)c1c(C=O)nc2ccccc2c1/C=C/c1ccc(Cl)cc1`: the growth was 69.7% (inactive).

Regarding `O=S(=O)(NCCCNc1nccc(-c2c(-c3cccc(F)c3)nc3occn23)n1)c1ccc(F)cc1`, the growth is 5.83% (active).

`Cc1cccc(NCc2cn(-c3ccc(C(=O)O)cc3)nc2-c2ccc(C(=O)O)cc2)n1`: the growth was 101% (inactive).

Take `CN(C)c1ccc(-c2ccc(-c3ccc(C(=N)N)cn3)o2)cc1`: the growth was -67.3% (active).

Regarding `C=CCn1c(SCC(=O)Nc2ccc(C(=O)/C=C/c3cc(OC)c(OC)c(OC)c3)cc2)nnc1-c1cc(-c2ccc(Cl)cc2)nc2ccccc12`, the growth was 98.7% (inactive).
